Assay results as given in PubChem BioAssay AID1345085 (National Center for Advancing Translational Sciences (NCATS), 2018).
Records with an inconclusive call do not appear. Values without a mark were called inactive. Calls of active or inactive are those of the source. Calls come from the whole dose curve; as a rule, active = well fitted cell-killing curve with a large enough effect; inconclusive = small, poorly fitted or top-dose-only effect, or effect the other way; inactive = no such curve, though single readings can be large or run the other way. *1 amine or outer side, *2 acyl side, *3 side chain or, on linkers, in order; H or OH if unused. Where a SMILES comes first, the peptide text is derived from it. Bridges are numbered along the chain shown (N, C = ends). Roman numbers before positions name the chains, in order. [ ]: non-standard residue; d: D form. Actinocin(9to1) = Cc1c2oc3c(C)ccc(C(=O)[*:1])c3nc-2c(C(=O)[*:2])c(N)c1=O; NMeV = CN[C@H](C(=O)O)C(C)C; Sar = CNCC(=O)O

The molecules below were run on CAOV3 (assay: Confirmatory qHTS for gynecologic anti-cancer compounds from libraries of approved drugs and bioactive compounds). Details: gynecologic cancer cell panel viability, ATPlite luminescence, 48 h; series mostly up to 57.6 µM; activity change, negative = viability loss: at the top concentration.
In short: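 1,000 cells/well; 16 h pre-incubation 37 C, 5% CO2; pin-transferred cpd in DMSO, 11 conc (1:3), 57.5 uM–0.977 nM; 48 h; ATPlite, 15 min RT; luminescence → IC50.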
% is set by controls: 0 for no effect and ±100 for the full control effect; potency is the fitted concentration of half-maximal effect.
Note: nearly all actives have a fitted effect of over 55% in size.

Structure (SMILES)	Potency	activity change, negative = viability loss
CN(C)C(CCOc1cccc2ccccc12)c1ccccc1 (stereo unspecified)	30.6 µM (active)	–
Cc1[nH]c2ccccc2c1CCNCc1ccc(/C=C/C(=O)NO)cc1	0.685 µM (active)	–
Cc1cnc(Nc2ccc(OCCN3CCCC3)cc2)nc1Nc1cccc(S(=O)(=O)NC(C)(C)C)c1	7.69 µM (active)	–
Cc1ccn(-c2ccc(-c3ncco3)cc2)c(=O)c1-c1ccc2nc(N)ncc2c1	–	-11.3%
COc1cc(Nc2c(C#N)cnc3cc(OCCCN4CCN(C)CC4)c(OC)cc23)c(Cl)cc1Cl	27.3 µM (active)	–
Cc1cnc(Nc2cccc(CN3CCOCC3)c2)nc1Nc1cccc(S(=O)(=O)NC(C)(C)C)c1	10.9 µM (active)	–
Cc1ccc(C(=O)Nc2ccc(CN3CCN(C)CC3)c(C(F)(F)F)c2)cc1C#Cc1cnc2[nH]ncc2c1	30.6 µM (active)	–
CN1C(=O)C(Cc2c[nH]c3ccccc23)NC1=S (stereo unspecified)	–	8.8% [at 19.5 µM]
Cc1c2oc3c(C)ccc(C(=O)N[C@@H]4C(=O)N[C@H](C(C)C)C(=O)N5CCC[C@H]5C(=O)N(C)CC(=O)N(C)[C@@H](C(C)C)C(=O)O[C@@H]4C)c3nc-2c(C(=O)N[C@@H]2C(=O)N[C@H](C(C)C)C(=O)N3CCC[C@H]3C(=O)N(C)CC(=O)N(C)[C@@H](C(C)C)C(=O)O[C@@H]2C)c(N)c1=O (I: T[dV]P[Sar][NMeV] / II: T[dV]P[Sar][NMeV]; ester I:1-I:C, II:1-II:C; linker I:N-II:N via Actinocin(9to1))	0.344 µM (active)	–
CN(C)/N=N/c1nc[nH]c1C(N)=O	–	11%
CCCCN(CCCC)C(=O)CN1C[C@H](c2ccc3c(c2)OCO3)[C@@H](C(=O)O)[C@@H]1c1ccc(OC)cc1	–	-12.5%
COC(C)(C)CCn1nc(Nc2c(C)cccc2C)c2cnc(Nc3ccc(OCCN4CCCC4)c(F)c3)nc21	21.7 µM (active)	–
CC(C)[C@@H](CS(=O)(=O)C(C)C)N1C(=O)[C@@](C)(CC(=O)O)C[C@H](c2cccc(Cl)c2)[C@H]1c1ccc(Cl)cc1	–	-16.5%
CCCCc1oc2ccccc2c1C(=O)c1cc(I)c(OCCN(CC)CC)c(I)c1	79.4 µM (active)	–
NCCOc1cc(C(=O)Nc2cc(OCCN)c3ccccc3n2)nc(C(=O)Nc2cc(OCCN)c3ccccc3n2)c1	–	-15.8%
Cc1cc(Nc2nc(N[C@@H](C)c3ccc(F)cc3)c(C#N)cc2F)n[nH]1	17.2 µM (active)	–
Cc1c(C)n(Cc2ccc(-c3ccccc3C(=O)O)cc2)c2ccc(C(=O)N[C@@H](C)c3ccc([N+](=O)[O-])cc3)cc12	–	11.8%
Cc1cc(C(=O)N2CCN(c3cccc(Cl)c3)CC2)n(-c2ccccc2)n1	–	9.33%
CCN1CCN(Cc2ccc(-c3cc4c(NC(C)c5ccccc5)ncnc4[nH]3)cc2)CC1 (stereo unspecified)	27.3 µM (active)	–
CO[C@@]12[C@H](COC(N)=O)C3=C(C(=O)C(C)=C(N)C3=O)N1C[C@@H]1N[C@@H]12	–	15.3%
CCN(CC)CCNC(=O)c1c(C)[nH]c(/C=C2\C(=O)Nc3ccc(F)cc32)c1C	15.8 µM (active)	–
